Our source for the inhibition values is ChEMBL document CHEMBL1961873, “Compounds: GSK PKIS; Assays: Nanosyn kinase panel” (2012).

Usually inhibition stands for the drop in the measured response relative to a control, in per cent.

Assay [1] concerns the target Sphingosine kinase 1 (Homo sapiens) (UniProt Q9NYA1). Particulars: at 1 µM.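 Further: mean SPHK1 inhibition value reported from the GSK PKIS kinase panel screen.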
The target of assay [2] is T1, Sphingosine kinase 2 (Homo sapiens) (UniProt Q9NRA0).
T1 sequence (whole entry): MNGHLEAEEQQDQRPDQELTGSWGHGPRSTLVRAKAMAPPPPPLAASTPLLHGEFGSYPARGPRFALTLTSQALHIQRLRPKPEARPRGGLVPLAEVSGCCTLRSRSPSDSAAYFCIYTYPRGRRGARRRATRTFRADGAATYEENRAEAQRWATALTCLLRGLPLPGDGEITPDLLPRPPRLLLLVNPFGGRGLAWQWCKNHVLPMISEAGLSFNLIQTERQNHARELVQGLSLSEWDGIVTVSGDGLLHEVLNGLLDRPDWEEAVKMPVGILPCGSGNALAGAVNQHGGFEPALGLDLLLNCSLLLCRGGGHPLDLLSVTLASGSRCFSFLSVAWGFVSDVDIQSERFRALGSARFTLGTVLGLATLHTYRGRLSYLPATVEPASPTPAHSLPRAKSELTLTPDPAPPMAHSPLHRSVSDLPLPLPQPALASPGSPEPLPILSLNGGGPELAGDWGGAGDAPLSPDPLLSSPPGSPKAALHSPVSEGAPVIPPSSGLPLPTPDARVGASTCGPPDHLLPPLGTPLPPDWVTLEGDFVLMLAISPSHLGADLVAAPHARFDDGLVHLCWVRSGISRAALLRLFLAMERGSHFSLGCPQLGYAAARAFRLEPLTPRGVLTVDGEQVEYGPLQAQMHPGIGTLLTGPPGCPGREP
Particulars: at 0.1 µM.

The target of assay [3] is T1, Sphingosine kinase 2 (Homo sapiens). The following applies: at 1 µM.
The target of assay [4] is Casein kinase II subunit alpha (Homo sapiens) (UniProt P68400). Particulars: at 0.1 µM.
Assay [5] has the same target. Particulars: at 1 µM.
Assay [6] concerns the target T2, Inhibitor of nuclear factor kappa-B kinase subunit alpha (Homo sapiens) (UniProt O15111).
T2 sequence (whole entry): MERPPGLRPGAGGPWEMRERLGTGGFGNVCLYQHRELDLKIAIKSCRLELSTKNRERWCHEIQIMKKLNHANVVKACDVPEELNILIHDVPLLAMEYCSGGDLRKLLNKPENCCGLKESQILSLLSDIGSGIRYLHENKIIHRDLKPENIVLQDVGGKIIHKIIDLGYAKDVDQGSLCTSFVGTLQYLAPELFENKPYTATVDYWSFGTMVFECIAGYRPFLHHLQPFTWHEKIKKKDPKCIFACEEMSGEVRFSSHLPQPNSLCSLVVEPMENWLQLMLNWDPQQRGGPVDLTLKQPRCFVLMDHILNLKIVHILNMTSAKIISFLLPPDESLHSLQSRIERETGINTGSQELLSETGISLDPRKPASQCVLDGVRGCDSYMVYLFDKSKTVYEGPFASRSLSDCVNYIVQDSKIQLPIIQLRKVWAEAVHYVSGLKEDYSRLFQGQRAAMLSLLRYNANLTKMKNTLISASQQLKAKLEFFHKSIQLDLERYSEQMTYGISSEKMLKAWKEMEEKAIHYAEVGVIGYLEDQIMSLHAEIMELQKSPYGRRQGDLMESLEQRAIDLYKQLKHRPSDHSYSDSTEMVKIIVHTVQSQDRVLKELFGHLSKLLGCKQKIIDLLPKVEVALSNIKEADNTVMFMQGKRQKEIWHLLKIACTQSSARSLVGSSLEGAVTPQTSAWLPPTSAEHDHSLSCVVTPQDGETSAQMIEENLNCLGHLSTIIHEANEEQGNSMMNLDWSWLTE
Particulars: at 0.1 µM.

The target of assay [7] is T2, Inhibitor of nuclear factor kappa-B kinase subunit alpha (Homo sapiens). The following applies: at 1 µM.
Assay [8] deals with T3, Inhibitor of nuclear factor kappa-B kinase subunit beta (Homo sapiens) (UniProt O14920).
T3 sequence (whole entry): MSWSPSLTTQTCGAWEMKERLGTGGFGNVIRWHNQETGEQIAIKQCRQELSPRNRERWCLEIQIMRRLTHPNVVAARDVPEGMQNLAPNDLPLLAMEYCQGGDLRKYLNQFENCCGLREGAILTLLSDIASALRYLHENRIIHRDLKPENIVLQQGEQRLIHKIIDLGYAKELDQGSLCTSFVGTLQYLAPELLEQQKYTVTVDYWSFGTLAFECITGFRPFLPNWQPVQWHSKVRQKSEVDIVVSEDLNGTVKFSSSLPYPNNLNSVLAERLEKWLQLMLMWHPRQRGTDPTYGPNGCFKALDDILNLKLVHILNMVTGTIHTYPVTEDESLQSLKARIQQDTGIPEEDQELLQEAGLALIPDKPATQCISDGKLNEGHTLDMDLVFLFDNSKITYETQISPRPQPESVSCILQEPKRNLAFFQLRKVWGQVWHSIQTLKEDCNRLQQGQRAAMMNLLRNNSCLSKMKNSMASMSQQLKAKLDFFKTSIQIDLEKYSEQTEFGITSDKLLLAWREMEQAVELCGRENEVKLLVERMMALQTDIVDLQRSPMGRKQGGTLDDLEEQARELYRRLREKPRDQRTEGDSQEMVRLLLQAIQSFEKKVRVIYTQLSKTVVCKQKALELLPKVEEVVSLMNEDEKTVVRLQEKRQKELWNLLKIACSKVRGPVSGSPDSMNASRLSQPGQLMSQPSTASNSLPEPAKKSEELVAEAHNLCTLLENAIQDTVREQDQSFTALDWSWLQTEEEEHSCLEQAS
The following applies: at 0.1 µM.

Assay [9] addresses T3, Inhibitor of nuclear factor kappa-B kinase subunit beta (Homo sapiens). Particulars: at 1 µM.
Assay [10] addresses T4, Inhibitor of nuclear factor kappa-B kinase subunit epsilon (Homo sapiens) (UniProt Q14164).
T4 sequence (whole entry): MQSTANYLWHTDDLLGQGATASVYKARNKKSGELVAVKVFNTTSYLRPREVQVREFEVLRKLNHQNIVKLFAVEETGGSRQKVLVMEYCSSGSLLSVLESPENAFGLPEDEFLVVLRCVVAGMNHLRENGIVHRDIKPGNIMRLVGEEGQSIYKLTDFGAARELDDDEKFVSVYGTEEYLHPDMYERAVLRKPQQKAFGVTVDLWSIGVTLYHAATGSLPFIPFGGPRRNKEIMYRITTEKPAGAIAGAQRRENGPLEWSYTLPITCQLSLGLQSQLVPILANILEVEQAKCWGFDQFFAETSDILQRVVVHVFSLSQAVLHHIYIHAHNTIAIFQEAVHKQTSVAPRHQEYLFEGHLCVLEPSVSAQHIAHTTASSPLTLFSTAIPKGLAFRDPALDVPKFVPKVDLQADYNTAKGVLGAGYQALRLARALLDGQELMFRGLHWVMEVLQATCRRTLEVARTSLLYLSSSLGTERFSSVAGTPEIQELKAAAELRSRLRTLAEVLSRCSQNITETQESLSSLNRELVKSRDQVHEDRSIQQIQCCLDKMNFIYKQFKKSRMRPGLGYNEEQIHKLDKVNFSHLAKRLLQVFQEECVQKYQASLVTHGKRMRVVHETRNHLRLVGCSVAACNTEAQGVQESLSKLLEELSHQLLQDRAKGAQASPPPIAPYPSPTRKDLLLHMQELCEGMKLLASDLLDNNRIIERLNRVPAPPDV
The following applies: at 0.1 µM.

For assay [11], the target named is T4, Inhibitor of nuclear factor kappa-B kinase subunit epsilon (Homo sapiens). The following applies: at 1 µM.
The target of assay [12] is T5, Serine/threonine-protein kinase Nek1 (Homo sapiens) (UniProt Q96PY6).
T5 sequence (whole entry): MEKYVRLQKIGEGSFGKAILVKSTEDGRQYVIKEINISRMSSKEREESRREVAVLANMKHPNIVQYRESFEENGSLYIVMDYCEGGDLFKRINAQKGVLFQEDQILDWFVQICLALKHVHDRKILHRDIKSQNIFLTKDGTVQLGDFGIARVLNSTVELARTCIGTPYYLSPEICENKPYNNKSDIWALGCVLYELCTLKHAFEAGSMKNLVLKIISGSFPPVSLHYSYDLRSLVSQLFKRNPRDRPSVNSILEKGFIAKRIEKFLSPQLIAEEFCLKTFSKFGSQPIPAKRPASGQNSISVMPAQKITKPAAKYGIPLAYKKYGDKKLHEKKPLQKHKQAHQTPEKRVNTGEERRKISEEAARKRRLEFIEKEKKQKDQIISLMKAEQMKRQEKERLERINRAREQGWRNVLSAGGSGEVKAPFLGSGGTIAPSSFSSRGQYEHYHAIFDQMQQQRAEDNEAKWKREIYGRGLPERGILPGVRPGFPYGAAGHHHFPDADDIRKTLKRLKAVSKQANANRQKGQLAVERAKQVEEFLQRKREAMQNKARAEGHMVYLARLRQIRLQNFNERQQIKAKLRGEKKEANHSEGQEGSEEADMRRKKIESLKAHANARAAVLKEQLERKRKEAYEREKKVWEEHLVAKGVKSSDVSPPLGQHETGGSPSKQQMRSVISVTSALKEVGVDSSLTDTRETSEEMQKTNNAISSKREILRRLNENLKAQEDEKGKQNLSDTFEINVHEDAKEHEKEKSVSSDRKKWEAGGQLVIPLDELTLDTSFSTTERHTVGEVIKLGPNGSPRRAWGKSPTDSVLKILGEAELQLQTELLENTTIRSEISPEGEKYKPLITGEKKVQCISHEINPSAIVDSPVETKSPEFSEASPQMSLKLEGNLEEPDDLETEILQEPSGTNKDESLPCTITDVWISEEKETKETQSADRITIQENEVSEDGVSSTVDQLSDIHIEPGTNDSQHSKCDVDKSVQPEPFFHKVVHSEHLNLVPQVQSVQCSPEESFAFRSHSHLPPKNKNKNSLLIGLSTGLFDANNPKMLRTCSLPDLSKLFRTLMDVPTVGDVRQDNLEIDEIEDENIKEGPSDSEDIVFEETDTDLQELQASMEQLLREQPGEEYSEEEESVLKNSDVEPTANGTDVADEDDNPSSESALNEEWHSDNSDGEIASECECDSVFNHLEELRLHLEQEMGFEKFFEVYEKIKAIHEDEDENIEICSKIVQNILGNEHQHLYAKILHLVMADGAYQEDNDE
Particulars: at 0.1 µM.

In assay [13] the target is T5, Serine/threonine-protein kinase Nek1 (Homo sapiens). Particulars: at 1 µM.
In assay [14] the target is T6, Serine/threonine-protein kinase Nek2 (Homo sapiens) (UniProt P51955).
T6 sequence (whole entry): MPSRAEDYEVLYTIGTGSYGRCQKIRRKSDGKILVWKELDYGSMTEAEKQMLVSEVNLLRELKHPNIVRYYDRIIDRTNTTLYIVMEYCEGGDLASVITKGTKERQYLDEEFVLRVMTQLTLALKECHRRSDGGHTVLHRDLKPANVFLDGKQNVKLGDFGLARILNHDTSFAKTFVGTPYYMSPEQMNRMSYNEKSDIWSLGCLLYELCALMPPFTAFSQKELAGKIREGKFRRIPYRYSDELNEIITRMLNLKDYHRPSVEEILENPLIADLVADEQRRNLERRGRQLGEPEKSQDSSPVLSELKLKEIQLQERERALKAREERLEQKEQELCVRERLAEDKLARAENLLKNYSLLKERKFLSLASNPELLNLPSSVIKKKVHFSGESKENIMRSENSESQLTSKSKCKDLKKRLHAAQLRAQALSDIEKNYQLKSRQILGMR
The following applies: at 0.1 µM.

Assay [15] addresses T6, Serine/threonine-protein kinase Nek2 (Homo sapiens). Particulars: at 1 µM.
Assay [16] concerns the target Serine/threonine-protein kinase Nek6 (Homo sapiens) (UniProt Q9HC98). Particulars: at 0.1 µM.
For assay [17] the target is unchanged. Particulars: at 1 µM.
Assay [18] has as its target Serine/threonine-protein kinase Nek7 (Homo sapiens) (UniProt Q8TDX7). The following applies: at 0.1 µM.
Assay [19] shares this target. Particulars: at 1 µM.
In assay [20] the target is T7, Serine/threonine-protein kinase Nek9 (Homo sapiens) (UniProt Q8TD19).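 Further: reported value is the mean percent inhibition of NEK9.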
T7 sequence (whole entry): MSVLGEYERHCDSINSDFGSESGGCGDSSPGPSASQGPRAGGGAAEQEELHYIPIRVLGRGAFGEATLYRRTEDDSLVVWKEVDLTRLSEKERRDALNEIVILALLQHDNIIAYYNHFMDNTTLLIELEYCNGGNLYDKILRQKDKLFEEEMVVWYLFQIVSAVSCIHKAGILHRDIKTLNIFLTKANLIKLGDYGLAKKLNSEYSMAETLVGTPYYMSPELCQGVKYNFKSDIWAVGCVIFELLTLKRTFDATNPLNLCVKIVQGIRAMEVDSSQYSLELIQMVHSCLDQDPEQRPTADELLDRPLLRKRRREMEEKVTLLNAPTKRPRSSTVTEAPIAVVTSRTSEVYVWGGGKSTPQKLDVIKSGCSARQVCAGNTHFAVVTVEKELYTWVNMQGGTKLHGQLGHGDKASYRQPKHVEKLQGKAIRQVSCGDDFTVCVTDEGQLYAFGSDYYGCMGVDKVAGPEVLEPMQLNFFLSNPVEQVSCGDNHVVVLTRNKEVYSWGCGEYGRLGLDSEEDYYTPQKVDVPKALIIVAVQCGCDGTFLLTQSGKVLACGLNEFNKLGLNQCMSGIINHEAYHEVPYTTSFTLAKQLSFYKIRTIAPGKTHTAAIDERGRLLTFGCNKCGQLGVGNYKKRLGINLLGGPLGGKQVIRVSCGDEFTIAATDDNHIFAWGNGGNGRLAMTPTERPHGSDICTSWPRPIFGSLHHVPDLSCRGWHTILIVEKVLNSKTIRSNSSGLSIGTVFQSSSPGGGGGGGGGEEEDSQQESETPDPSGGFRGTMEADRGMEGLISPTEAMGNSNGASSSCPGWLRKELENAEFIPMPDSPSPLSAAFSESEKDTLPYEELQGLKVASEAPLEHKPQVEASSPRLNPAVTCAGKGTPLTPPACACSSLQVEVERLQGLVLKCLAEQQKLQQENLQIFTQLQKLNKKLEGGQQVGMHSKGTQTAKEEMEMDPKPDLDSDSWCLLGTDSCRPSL
Particulars: at 0.1 µM.

Casein kinase II subunit alpha (Homo sapiens), sequence (P68400 whole entry, looked up): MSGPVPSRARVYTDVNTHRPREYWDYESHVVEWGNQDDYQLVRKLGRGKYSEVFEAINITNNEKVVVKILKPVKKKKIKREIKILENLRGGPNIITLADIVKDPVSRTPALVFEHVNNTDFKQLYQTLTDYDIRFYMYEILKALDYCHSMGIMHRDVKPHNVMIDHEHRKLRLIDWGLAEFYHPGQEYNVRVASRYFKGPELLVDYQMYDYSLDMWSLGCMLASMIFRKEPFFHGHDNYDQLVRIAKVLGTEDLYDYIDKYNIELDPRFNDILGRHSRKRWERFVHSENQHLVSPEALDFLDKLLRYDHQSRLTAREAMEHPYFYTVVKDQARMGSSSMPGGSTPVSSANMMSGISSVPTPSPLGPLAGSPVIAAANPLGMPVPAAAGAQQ
Serine/threonine-protein kinase Nek7 (Homo sapiens), sequence (Q8TDX7 whole entry, looked up): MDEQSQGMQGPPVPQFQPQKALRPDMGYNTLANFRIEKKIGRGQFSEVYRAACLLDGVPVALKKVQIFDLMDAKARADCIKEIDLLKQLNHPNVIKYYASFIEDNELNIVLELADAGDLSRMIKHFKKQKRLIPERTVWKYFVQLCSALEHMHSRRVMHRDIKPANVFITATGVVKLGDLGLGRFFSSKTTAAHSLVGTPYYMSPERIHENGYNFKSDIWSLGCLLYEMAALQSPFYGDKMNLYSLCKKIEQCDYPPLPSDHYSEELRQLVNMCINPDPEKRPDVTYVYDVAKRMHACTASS
Serine/threonine-protein kinase Nek6 (Homo sapiens), sequence (Q9HC98 whole entry): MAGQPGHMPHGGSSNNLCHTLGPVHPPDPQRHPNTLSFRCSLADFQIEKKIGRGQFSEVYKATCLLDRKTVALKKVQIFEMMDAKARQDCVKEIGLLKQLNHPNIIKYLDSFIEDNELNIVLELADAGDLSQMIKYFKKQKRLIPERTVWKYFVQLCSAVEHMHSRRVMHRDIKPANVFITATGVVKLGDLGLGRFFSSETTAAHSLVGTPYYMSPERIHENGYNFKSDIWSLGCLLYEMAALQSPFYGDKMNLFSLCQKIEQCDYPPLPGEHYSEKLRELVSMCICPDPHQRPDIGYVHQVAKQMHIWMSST
Sphingosine kinase 1 (Homo sapiens), sequence (Q9NYA1 whole entry): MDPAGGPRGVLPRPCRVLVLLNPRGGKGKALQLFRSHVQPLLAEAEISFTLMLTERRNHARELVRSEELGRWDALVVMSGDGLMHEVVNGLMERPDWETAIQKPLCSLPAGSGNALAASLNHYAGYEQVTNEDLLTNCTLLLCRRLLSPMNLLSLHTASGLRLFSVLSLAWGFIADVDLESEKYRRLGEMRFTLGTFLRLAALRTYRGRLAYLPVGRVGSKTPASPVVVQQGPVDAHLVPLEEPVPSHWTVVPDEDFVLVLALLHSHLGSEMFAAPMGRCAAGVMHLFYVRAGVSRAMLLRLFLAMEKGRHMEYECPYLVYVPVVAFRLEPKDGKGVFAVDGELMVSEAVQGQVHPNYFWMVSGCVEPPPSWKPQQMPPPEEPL

Regarding `Clc1ccc(CNc2nccc(-c3cnn4ncccc34)n2)cc1`, the inhibition in assay [1] was 0.04%; in assay [2], -0.11%; in assay [3] it was -0.22%; in assay [4], 2.95%; in assay [5], 17.9%; in [6], 1.91%. In addition, the inhibition in [7] is 7.65%; in assay [8] it was 1%; in assay [9] it was 0.32%; in assay [10], 0.31%; in [11], -0.99%; in assay [12] it was 0.32%. For the same compound, the inhibition in assay [13] was 19.8%; in [14] it was 0.93%; in assay [15] it was 0.52%; in [16] it was 3.94%; in assay [17], -1.91%; in assay [18], -2.2%. Besides, the values for the inhibition in assay [19] and in [20] were 0.48% and -0.09%, respectively.
